For eight molecules, growth results are on record in PubChem BioAssay (NCI).

Compounds without any hit were thinned out: in the full panel of roughly 83,000, 20% have a hit.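 Results are percent growth after 48 hours of single-concentration exposure. 100 means growth as in untreated cells, lower positive values show inhibition; negative values down to -100 show cell death.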 A number with no mark means an inactive call. Active and inactive are the calls of the source. The calls were made as follows: active = growth percent below 10; inactive = the rest.

Assay in all cases: NCI-60 one-dose screen, 48 h (100 = growth as untreated, 0 = no growth, -100 = all killed)
Holding throughout (conditions): 10 µM unless noted

The subject of test [1] is EKVX NSCLC.
Test [2] relates to SN12C renal.
Test [3] concerns UO-31 renal.
Test [4] has as its system ACHN renal.
The test system of test [5] is CAKI-1 renal.
The subject of test [6] is A498 renal.
Test [7] relates to CCRF-CEM leukemia.
Test [8] concerns SR leukemia.
Test [9] deals with RPMI-8226 leukemia.
In test [10] the test system is OVCAR-8 ovarian.
The subject of test [11] is OVCAR-5 ovarian.
Test [12] has as its system OVCAR-4 ovarian.
Test [13] concerns SK-OV-3 ovarian.
The subject of test [14] is IGROV1 ovarian.
Test [15] concerns OVCAR-3 ovarian.
Test [16] concerns HS 578T breast.
Test [17] has as its system NCI/ADR-RES ovarian.
Test [18] concerns T-47D breast.
Test [19] relates to MOLT-4 leukemia.

For the molecule `Clc1ccc2oc3c(NCCCN4CCOCC4)c4ccccc4nc3c2c1`, the growth in [1] is 37.9%; in test [2], 19.6%; in [3], 24.2%; in test [4], 13.4%; in test [5], 12.8%; in test [6], -2.14% (active). For the same molecule, the growth was 27.6% in test [7]; 1.91% (active) in test [8]; 11.4% in test [9]; 23.3% in [10]; 30% in [11]; 36.9% in test [12]. For the same molecule, the growth is 57.8% in test [13]; 16.9% in test [14]; 64.5% in test [15]; 37.8% in [16]; 29.2% in test [17]; 51.7% in test [18].

Consider `CC(C)Sc1nc(Nc2ccc(S(N)(=O)=O)cc2)c(C#N)c(-c2ccc(F)cc2)n1`, for which the growth in test [1] was 50.9%; in [7] it was 36.6%; in test [19], 49.9%; in test [8], -36.9% (active); in test [9], 58.1%; in test [11], 67.3%. In addition, the growth in test [17] is 32.5%.

`OC1CCN(CCCOc2c3ccc(Cl)cc3nc3c2oc2ccc(Cl)cc23)CC1`: the growth is 34.7% in test [1]; 23.2% in [2]; 7.4% (active) in [3]; -98.4% (active) in [4]; 3.71% (active) in [5]; -7.6% (active) in test [6]. Besides, the growth in test [7] was -28.8% (active); in test [19], 0.17% (active); in test [8], -39.3% (active); in test [9], -8.79% (active); in test [10] it was 27.7%; in [11], -28.1% (active). Also, the growth was 55% in test [12]; 50.8% in test [13]; 9.03% (active) in [14]; 46.5% in test [15]; 32.4% in [17]; 52.3% in [18].

Consider `COc1cc2nc(-c3ccc(C)cc3)cc(OCCCNCC3CCCO3)c2cc1OC` (centres undefined), for which the growth in test [1] was 73.4%; in test [2], 57.3%; in test [3] it was 72%; in [4] it was 65.7%; in test [5], 24.6%; in test [6], 46.9%. Further, the growth in test [7] is 73.4%; in [19], 71.9%; in test [8], 41.1%; in [9], 24.1%; in test [10] it was 46.8%; in [11], 56.7%. Further, the growth in test [12] was 89.8%; in [13], 113%; in [14], 49.1%; in test [15], 101%; in test [17] it was 54.8%; in [18], 66%.

In the case of `CN(C)CCCOc1c2ccc(Cl)cc2nc2c1oc1ccc(Cl)cc12`, the growth in test [1] is 31.8%; in test [2], 21.4%; in [3] it was 2.96% (active); in test [4] it was -85.6% (active); in test [5], -12.1% (active); in test [6] it was -6.7% (active). The growth is 1.92% (active) in test [19]; -31.1% (active) in test [8]; -20.8% (active) in [9]; 26.7% in test [10]; 21.3% in [11]; 50.6% in test [12]. Also, the growth in test [13] was 41.4%; in test [14] it was 6.89% (active); in [15], 45.4%; in test [16], 26.3%; in test [17] it was -20.8% (active); in test [18], 58.7%.

Take `COc1ccc(-c2csc(N/N=C/c3c(-c4ccc(S(C)(=O)=O)cc4)nc4ccccn34)n2)cc1`: the growth was 106% in test [1]; 105% in test [2]; 87% in [3]; 102% in [4]; 93.4% in [5]; 85.9% in test [6]. Further, the growth in test [7] is 94.2%; in test [8], 94.5%; in test [9], 91.4%; in test [10], 103%; in test [11], 108%; in [12], 105%. The growth was 136% in test [13]; 115% in test [14]; 124% in test [15]; 110% in [17]; 87.8% in test [18].

With `c1ccc2c(NCCCN3CCOCC3)c3oc4ccccc4c3nc2c1`, the growth in test [1] was -19.6% (active); in [2], 3.3% (active); in test [3], -79.6% (active); in [4] it was -9% (active); in test [5], -27% (active); in test [6], -86.9% (active). The growth was 12% in test [7]; -4.43% (active) in test [19]; -12.1% (active) in test [8]; -14.4% (active) in test [9]; -71.7% (active) in [10]; 1.26% (active) in test [11]. Moreover, the growth was 7.86% (active) in test [12]; -9.67% (active) in [13]; -16.7% (active) in test [14]; -19.6% (active) in test [15]; 5.28% (active) in test [16]; 7.98% (active) in test [17]. Further, the growth in [18] was 21.1%.

Consider `Clc1ccc2c(NCCCn3ccnc3)c3oc4ccccc4c3nc2c1`, for which the growth was 16.1% in [1]; 33.2% in [2]; 36.2% in [3]; 18.1% in test [4]; 22.1% in [5]; 8.07% (active) in test [6]. The growth in [7] is 37.4%; in test [19], 13.3%; in [8], 9.35% (active); in test [9], 26.4%; in [10] it was 32.1%; in test [11] it was 38.2%. The growth in test [12] is 55%; in test [13] it was 104%; in test [14], 32.9%; in [15], 68.4%; in [16], 61.6%; in test [17], 45%. The growth in test [18] was 60.1%.
